Experimental data as given in PubChem BioAssay (Tox21).
Results filed as inconclusive are left out. Calls of active or inactive are those of the source. Unless noted, calls come from the whole dose curve; as a rule, active = well fitted curve in the direction sought with a large enough effect in the repeat runs; inconclusive = weak or mixed curves; inactive = no such curve, though single readings can be large; an effect the other way counts as inactive or inconclusive.

How the values were obtained:
[1] = biological target: Retinoic acid receptor RXR-alpha (Homo sapiens) (UniProt P19793); assay: qHTS assay to identify small molecule agonists of the RXR signaling pathway (AID 1159527; calls by dose curve; note: nearly all actives have a fitted effect of over 35% in size); settings: HEK293T RXRa-UAS-bla, beta-lactamase ratio, 16 h; series mostly up to 35.3 µM
Procedure, shortened: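 16 hr incubation of compound-treated RXR-alpha-UAS-bla HEK 293T cells (2% charcoal-stripped FBS, 37 C) preceded a 2 hr room-temperature LiveBLAzer FRET substrate step and blue/green fluorescence measurement.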

[2] = qHTS assay to identify small molecule agonists of the RXR signaling pathway - cell viability counter screen (AID 1159529); settings: RXR-alpha-bla HEK293T viability, CellTiter-Glo, 16 h; series mostly up to 35.3 µM;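 note: HEK 293T cells carrying an RXR-alpha UAS beta-lactamase reporter; nearly all actives have a fitted effect of over 50% in size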
Procedure, shortened: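 In this parallel viability measure, GeneBLAzer RXR-alpha HEK 293T cells (2% charcoal-stripped FBS) were given a 5 hr preincubation, treated with compounds 16 hr at 37 C, and read by CellTiter-Glo luminescence.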

[3] = qHTS assay to identify small molecule antagonists of the retinoid acid receptor (RAR) signaling pathway - cell viability counter screen (AID 1159551); settings: C3RL4 cells viability, ATP luminescence (CellTiter-Glo), 6 h; series mostly up to 92.4 µM; note: nearly all actives have a fitted effect of over 35% in size
Procedure, shortened: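 C3RL4 RARE-luciferase line; cpds + retinol 1 uM final, 6 h, 37 C/5% CO2; CellTiter-Glo ATP luminescence, 30 min RT.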

[4] = qHTS assay to identify small molecule antagonists of the retinoic acid receptor (RAR) signaling pathway (AID 1159552; note: nearly all actives have a fitted effect of over 50% in size); settings: C3RL4 RARE luciferase reporter, retinol-stimulated, 6 h; series mostly up to 92.4 µM
Procedure, shortened: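 C3RL4 RARE-luc cells, overnight plating; retinol 1 uM final added right after compound; 6 hr 37 C; luciferase read at 30 min RT.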

[5] = qHTS assay to identify small molecule agonists of the retinoic acid receptor (RAR) signaling pathway (AID 1159553); settings: C3RL4 RARE luciferase reporter, agonist, 6 h; series mostly up to 73.3 µM
Procedure, shortened: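 RARE-luc C3RL4 cells; overnight attachment 37 C/5% CO2; compound (DMSO) 6 hr; luciferase reagent, 30 min RT; luminescence read-out.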

[6] = qHTS assay to identify small molecule antagonists of the estrogen related receptor (ERR) signaling pathway from Tox21 library - cell viability counter screen (AID 1224834); settings: ERR reporter cells viability, CellTiter-Fluor, 17.5 h; series mostly up to 92.4 µM; note: nearly all actives have a fitted effect of over 30% in size
Procedure, shortened: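 Multiplexed viability counter screen in ERR cells: 17.5 h compound exposure at 37 C, CellTiter-Fluor added, 30 min at 37 C/5% CO2, fluorescence read.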

[7] = biological target: Luciferin 4-monooxygenase (Photinus pyralis) (UniProt P08659); assay: qHTS assay to identify small molecule inhibitors of firefly luciferase (AID 1224835); note: nearly all actives have a fitted effect of over 25% in size; settings: purified P. pyralis luciferase, luminescence inhibition; series mostly up to 115 µM
Procedure, shortened: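 Inhibition of purified Photinus luciferase is measured by luminescence. Substrate levels (D-luciferin, ATP) sit at their KM values. Each compound is tested in a concentration series.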

[8] = qHTS assay to identify small molecule agonists of the constitutive androstane receptor (CAR) signaling pathway - cell viability counter screen (AID 1224836); settings: HepG2-CYP2B6-hCAR viability, CellTiter-Fluor, 23 h, PK11195 added to every well; series mostly up to 92.4 µM; note: nearly all actives have a fitted effect of over 45% in size
Procedure, shortened: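 Using CellTiter-Fluor, viability of HepG2 cells harbouring hCAR and CYP2B6-2.2kb was measured following 23 h incubation with a 15-concentration compound series plus PK11195 (0.75 uM final).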

[9] = qHTS assay to identify small molecule antagonists of the constitutive androstane receptor (CAR) signaling pathway - cell viability counter screen (AID 1224837); settings: HepG2-CYP2B6-hCAR viability, CellTiter-Fluor, 23 h, co-treated with 50 nM CITCO; series mostly up to 92.4 µM; note: nearly all actives have a fitted effect of over 45% in size
Procedure, shortened: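 Read-out: CellTiter-Fluor fluorescence after 23 hr at 37 C/5% CO2. Cells: HepG2 double-stable for hCAR and CYP2B6-2.2kb. Compounds tested at 15 concentrations in the presence of CITCO, final concentration 50 nM.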

[10] = biological target: Nuclear receptor subfamily 1 group I member 3 (Homo sapiens) (UniProt Q14994); assay: qHTS assay to identify small molecule antagonists of the constitutive androstane receptor (CAR) signaling pathway (AID 1224838); settings: HepG2-CYP2B6-hCAR luciferase, CITCO-stimulated, 24 h; series mostly up to 92.4 µM;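 note: HepG2 cells stably expressing hCAR with CYP2B6 luciferase reporter stimulated by CITCO; nearly all actives have a fitted effect of over 40% in size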
Procedure, shortened: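 Read-out: ONE-Glo luciferase luminescence after 30 min at room temperature. HepG2-CYP2B6-hCAR double-stable cells, compounds in 15-point titration plus 50 nM CITCO final, 24 h at 37 C/5% CO2.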

[11] = biological target: Nuclear receptor subfamily 1 group I member 3 (Homo sapiens) (UniProt Q14994); assay: qHTS assay to identify small molecule agonists of the constitutive androstane receptor (CAR) signaling pathway (AID 1224839); settings: HepG2 hCAR CYP2B6-luciferase, agonist mode, 24 h; series mostly up to 92.4 µM;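 note: HepG2 cells stably carrying human CAR and a CYP2B6 luciferase reporter; nearly all actives have a fitted effect of over 15% in size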
Procedure, shortened: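 Double-stable HepG2 cells (hCAR, CYP2B6-2.2kb) seeded 4 h before compound addition. Exposure 24 h with 0.75 uM PK11195 final. Luciferase detected by ONE-Glo.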

[12] = qHTS assay to identify small molecule antagonists of the estrogen related receptor signaling pathway with the pleiotropic PPARgamma coactivator (PGC) from Tox21 10K library - cell viability counter screen (AID 1224840; active = well fitted cell-killing curve with a large enough effect in the repeat runs, not every such curve was filed as active; note: nearly all actives have a fitted effect of over 40% in size); settings: PGC/ERR reporter cells viability, CellTiter-Fluor, 17.5 h; series mostly up to 92.4 µM
Procedure, shortened: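 Fluorescence read-out of CellTiter-Fluor viability reagent, added after cells had been exposed to compound in DMSO for 17.5 h at 37 C; 30 min development at 37 C/5% CO2. Cells: PGC/ERR line, 2,000/well.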

[13] = qHTS assay to identify small molecule antagonists of the estrogen related receptor signaling pathway with the pleiotropic PPARgamma coactivator (PGC) from Tox21 10K library (AID 1224841; call rule not given here; note: actives are mostly falling curves and most rising ones were filed inactive; nearly all actives have a fitted effect of over 50% in size); settings: PGC/ERR reporter cell line, ONE-Glo luciferase, 18 h; series mostly up to 92.4 µM
Procedure, shortened: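 Luminescence read-out (One-Glo luciferase reagent, 30 min at room temperature) from PGC/ERR cells exposed to DMSO-dissolved test compounds for 18 h at 37 C; cells, 2,000 per well, had been preincubated 6 h before compound transfer.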

[14] = qHTS assay to identify small molecule agonists of the estrogen related receptor signaling pathway with the pleiotropic PPARgamma coactivator (PGC) from Tox21 10K library (AID 1224842); settings: PGC/ERR reporter cell line, luciferase ONE-Glo, 18 h; series mostly up to 92.4 µM; note: nearly all actives have a fitted effect of over 15% in size
Procedure, shortened: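 Luminescence from One-Glo (30 min, room temperature) measured after PGC/ERR cells had 18 h at 37 C with pinned compound (23 nL in DMSO). Cells had been seeded at 2,000 per well and pre-incubated 6 h.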

Measured: Potency

Retinoic acid receptor RXR-alpha (Homo sapiens), sequence (P19793 whole entry, looked up): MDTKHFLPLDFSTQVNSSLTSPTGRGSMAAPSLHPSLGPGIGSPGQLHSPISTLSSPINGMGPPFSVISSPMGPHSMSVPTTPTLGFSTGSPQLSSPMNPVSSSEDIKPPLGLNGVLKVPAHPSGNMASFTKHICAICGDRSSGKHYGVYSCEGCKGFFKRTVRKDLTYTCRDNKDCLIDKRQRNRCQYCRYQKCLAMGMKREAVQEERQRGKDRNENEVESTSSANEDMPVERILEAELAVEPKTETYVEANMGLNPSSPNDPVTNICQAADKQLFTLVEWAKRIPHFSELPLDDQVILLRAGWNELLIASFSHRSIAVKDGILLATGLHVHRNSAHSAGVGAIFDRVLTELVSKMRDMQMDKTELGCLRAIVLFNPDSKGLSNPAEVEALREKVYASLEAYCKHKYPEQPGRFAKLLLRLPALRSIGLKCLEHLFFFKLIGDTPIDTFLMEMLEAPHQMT
Nuclear receptor subfamily 1 group I member 3 (Homo sapiens), sequence (Q14994 whole entry, looked up): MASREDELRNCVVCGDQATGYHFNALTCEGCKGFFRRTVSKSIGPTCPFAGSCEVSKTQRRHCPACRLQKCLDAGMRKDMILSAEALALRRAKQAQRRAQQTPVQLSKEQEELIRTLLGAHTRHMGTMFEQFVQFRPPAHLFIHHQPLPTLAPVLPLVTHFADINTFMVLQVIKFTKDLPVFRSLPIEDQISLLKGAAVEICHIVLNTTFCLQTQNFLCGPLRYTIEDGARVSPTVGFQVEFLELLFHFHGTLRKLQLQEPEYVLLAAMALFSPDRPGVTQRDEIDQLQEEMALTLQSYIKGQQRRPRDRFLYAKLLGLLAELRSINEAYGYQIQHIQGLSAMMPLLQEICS
Luciferin 4-monooxygenase (Photinus pyralis), sequence (P08659 whole entry, looked up): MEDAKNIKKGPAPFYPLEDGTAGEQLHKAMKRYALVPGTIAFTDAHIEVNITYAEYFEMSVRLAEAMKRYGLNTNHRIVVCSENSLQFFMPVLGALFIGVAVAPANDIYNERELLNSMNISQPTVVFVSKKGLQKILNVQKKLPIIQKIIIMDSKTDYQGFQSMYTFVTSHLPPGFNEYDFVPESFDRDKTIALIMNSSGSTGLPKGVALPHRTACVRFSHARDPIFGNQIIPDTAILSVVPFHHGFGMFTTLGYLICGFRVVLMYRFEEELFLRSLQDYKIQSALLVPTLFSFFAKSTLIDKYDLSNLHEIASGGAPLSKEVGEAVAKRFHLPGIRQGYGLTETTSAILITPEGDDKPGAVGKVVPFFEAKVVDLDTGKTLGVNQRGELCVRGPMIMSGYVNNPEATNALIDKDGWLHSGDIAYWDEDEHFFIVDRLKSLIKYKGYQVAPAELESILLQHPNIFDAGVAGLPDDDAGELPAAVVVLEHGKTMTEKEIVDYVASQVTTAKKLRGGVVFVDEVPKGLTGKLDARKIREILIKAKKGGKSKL

CC(=O)Nc1c(I)cc(I)c(C(=O)O)c1I
inactive: all assays above

COC(C)(C)CCCC(C)CC=O (stereo not drawn)
inactive: all assays above

CCOC(=O)c1cccc(N)c1
inactive: all assays above

COc1nc(N)nc2c1ncn2[C@@H]1O[C@H](CO)[C@@H](O)[C@@H]1O
inactive: all assays above

CCC(=O)OC(C)c1ccccc1 (stereo not drawn)
inactive: all assays above

CC1(C)CO[C@@H](CC(=O)O)CN1
inactive: all assays above

Cc1ccc(C#N)cc1
inactive: all assays above

C=COCC1CCC(CO)CC1 (stereo not drawn)
inactive: all assays above

C=C(C)C(=O)OCCCCCCCC(C)C
inactive: all assays above

CCOC(=O)c1c(C)n(C)c2ccc(O)cc12
inactive: all assays above

O=C(O)CCCc1ccccc1
inactive: all assays above

CC1(C)C(O)C(C)(C)C1O (stereo not drawn)
inactive: all assays above

C/C=C(\C)C#N
inactive: all assays above

CC(C)(C)c1nnc(NS(=O)(=O)c2ccccc2)s1
inactive: all assays above

Cn1cc(S(C)=O)c(=O)c2ccc(F)cc21 (stereo not drawn)
inactive: all assays above

CC(C)(O)C(=O)c1ccccc1
inactive: all assays above

CCCCNC(=O)NCCCC
inactive: all assays above
